Measurements reported in the supplement of paper PMC10849652.
Of roughly 7,900 targets only a part is listed; those with a hit were picked by preference. About 0.6% of all pairs of compound and target were hits.

Assays:
Assay in all cases: log2 fold change, soluble protein after heating vs DMSO (PISA); higher = thermal stabilisation; K562 cells, 10 uM, 30 min; active = over 0.2 and 3.5 SD of the protein, either way, in both replicates (recomputed)
[1] = compound: C1=CC=C(C=C1)[C@H](COC2=CC3=C(C=C2)NC(=O)N3)NC(=O)C4=CC=CN(C4=O)CC5=CC(=C(C=C5)F)F
Outline: (§1)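 K562 cells at 2×10^6 cells/mL were exposed to 10 μM compound for 30 min, then aliquots were heated for 3 min across 48°C-58°C, pooled, and extracted in PBS containing 0.5% NP-40 at 4°C. The supernatant after 21,000xg for 90 min was taken as soluble protein and measured by TMTpro 16plex LC-MS/MS with channel sums equalised. Thermal stability is reported relative to control samples, with values from duplicates. Fold changes are given on a log2 scale.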

[2] = compound: CC1=C(SC2=C1C(=N[C@H](C3=NN=C(N32)C)CC(=O)N)C4=CC=C(C=C4)Cl)C
Outline: as §1

[3] = compound: CC1=C2C(=CC=C1)N=C(N(C2=O)C3=CC=CC=C3C)CN4C=NC5=C(N=CN=C54)N
Outline: as §1

[4] = compound: Cc1sc2c(c1C)C(c1ccc(Cl)cc1)=N[C@@H](CC(=O)OC(C)(C)C)c1nnc(C)n1-2
Outline: as §1

[5] = compound: c1ccc([C@@H]2C[C@H]2NC2CCNCC2)cc1
Outline: as §1

Measured: log2 fold change

PAAF1 (UniProt Q9BRP4)
inactive: [1] -0.012 | [2] 0.043 | [3] 0.076 | [4] -0.014 | [5] 0.008

MOV10 (UniProt Q9HCE1)
inactive: [1] 0.067 | [2] -0.095 | [3] -0.095 | [4] 0.145 | [5] 0.057

MITD1 (UniProt Q8WV92)
inactive: [1] -0.058 | [2] 0.022 | [3] -0.326 | [4] 0.045 | [5] 0.06

NQO1 (UniProt P15559)
inactive: [1] 0.07 | [2] 0.122 | [3] 0.083 | [4] -0.015 | [5] -0.072

NR2C2AP isoform 2 (UniProt Q86WQ0)
inactive: [1] -0.016 | [2] 0.043 | [3] 0.081 | [4] -0.067 | [5] 0.032

MPP1 (UniProt Q00013)
inactive: [1] -0.055 | [2] -0.06 | [3] 0.051 | [4] -0.024 | [5] 0.013

MYH16 (UniProt Q9H6N6)
inactive: [1] -0.164 | [2] -0.042 | [3] -0.142 | [4] 0.069 | [5] -0.034

NDUFA6 (UniProt P56556)
UniProt P56556, sequence (P56556 whole entry, looked up): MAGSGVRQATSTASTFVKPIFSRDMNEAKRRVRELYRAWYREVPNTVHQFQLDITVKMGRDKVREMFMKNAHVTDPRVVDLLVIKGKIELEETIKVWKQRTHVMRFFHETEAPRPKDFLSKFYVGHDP
inactive: [1] -0.017 | [2] 0.121 | [3] 0.104 | [4] -0.067 | [5] -0.039

NUP98 (UniProt P52948)
inactive: [1] -0.041 | [2] 0.032 | [3] 0.071 | [4] -0.005 | [5] -0.011

NFATC3 (UniProt Q12968)
inactive: [1] -0.03 | [2] 0.081 | [3] 0.12 | [4] 0.16 | [5] 0.065

NUDT21 (UniProt O43809)
inactive: [1] 0.013 | [2] 0.021 | [3] 0.011 | [4] -0.01 | [5] 0.001

MRPS22 (UniProt P82650)
inactive: [1] -0.016 | [2] 0.05 | [3] -0.037 | [4] 0.087 | [5] -0.063

NUP160 (UniProt Q12769)
inactive: [1] -0.013 | [2] 0.043 | [3] 0.038 | [4] 0.014 | [5] 0.044

OXR1 (UniProt Q8N573)
inactive: [1] -0.021 | [2] 0.026 | [3] 0.039 | [4] -0.041 | [5] -0.069

OTULIN (UniProt Q96BN8)
inactive: [1] -0.07 | [2] -0.019 | [3] 0.124 | [4] 0.005 | [5] 0.005

NAT14 (UniProt Q8WUY8)
inactive: [1] -0.059 | [2] 0.055 | [3] -0.087 | [4] 0.043 | [5] -0.047

NA, A0A096LPI6
inactive: [1] 0.055 | [2] -0.023 | [3] -0.001 | [4] 0.017 | [5] 0.023

NUP205 (UniProt Q92621)
inactive: [1] -0.004 | [2] 0.035 | [3] 0.08 | [4] -0.043 | [5] 0.008

NOP56 (UniProt O00567)
inactive: [1] 0.045 | [2] -0.289 | [3] -0.281 | [4] 0.154 | [5] 0.024

NNMT (UniProt P40261)
inactive: [1] 0.021 | [2] 0.051 | [3] 0.078 | [4] -0.009 | [5] -0.055

NDUFB7 (UniProt P17568)
inactive: [1] -0.032 | [2] -0.01 | [3] -0.004 | [4] -0.015 | [5] 0.03

MRPS18B (UniProt Q9Y676)
inactive: [1] -0.055 | [2] -0.113 | [3] -0.041 | [4] 0.127 | [5] -0.078

MKNK1 (UniProt Q9BUB5)
UniProt Q9BUB5, sequence (Q9BUB5 whole entry, looked up): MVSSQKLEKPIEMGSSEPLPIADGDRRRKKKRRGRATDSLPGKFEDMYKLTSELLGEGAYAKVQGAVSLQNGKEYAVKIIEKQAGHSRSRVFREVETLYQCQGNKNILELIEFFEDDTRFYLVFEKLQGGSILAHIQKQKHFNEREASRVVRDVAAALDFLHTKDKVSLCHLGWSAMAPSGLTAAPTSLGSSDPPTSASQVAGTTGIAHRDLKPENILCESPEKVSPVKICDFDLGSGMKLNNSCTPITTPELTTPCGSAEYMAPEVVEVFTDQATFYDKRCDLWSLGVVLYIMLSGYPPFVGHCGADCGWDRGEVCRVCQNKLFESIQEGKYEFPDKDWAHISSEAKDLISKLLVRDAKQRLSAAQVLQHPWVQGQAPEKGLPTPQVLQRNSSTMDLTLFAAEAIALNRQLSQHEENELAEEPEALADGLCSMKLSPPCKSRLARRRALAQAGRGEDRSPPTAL
inactive: [1] -0.056 | [2] 0.039 | [3] 0.065 | [4] 0.03 | [5] -0.009

NUP85 (UniProt Q9BW27)
inactive: [1] -0.009 | [2] -0.018 | [3] 0.042 | [4] -0.004 | [5] 0.019

NAA38 isoform 2 (UniProt Q9BRA0)
UniProt Q9BRA0, sequence (Q9BRA0 whole entry, looked up): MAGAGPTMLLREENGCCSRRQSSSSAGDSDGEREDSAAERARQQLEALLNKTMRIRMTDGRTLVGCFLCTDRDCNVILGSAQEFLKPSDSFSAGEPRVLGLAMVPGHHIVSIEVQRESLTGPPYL
inactive: [1] 0.038 | [2] 0.057 | [3] -0.013 | [4] -0.029 | [5] -0.124

NCOA7 (UniProt Q8NI08)
inactive: [1] 0.03 | [2] 0.093 | [3] 0.036 | [4] 0.016 | [5] -0.058

OTUD4 (UniProt Q01804)
UniProt Q01804, sequence (Q01804 whole entry, looked up): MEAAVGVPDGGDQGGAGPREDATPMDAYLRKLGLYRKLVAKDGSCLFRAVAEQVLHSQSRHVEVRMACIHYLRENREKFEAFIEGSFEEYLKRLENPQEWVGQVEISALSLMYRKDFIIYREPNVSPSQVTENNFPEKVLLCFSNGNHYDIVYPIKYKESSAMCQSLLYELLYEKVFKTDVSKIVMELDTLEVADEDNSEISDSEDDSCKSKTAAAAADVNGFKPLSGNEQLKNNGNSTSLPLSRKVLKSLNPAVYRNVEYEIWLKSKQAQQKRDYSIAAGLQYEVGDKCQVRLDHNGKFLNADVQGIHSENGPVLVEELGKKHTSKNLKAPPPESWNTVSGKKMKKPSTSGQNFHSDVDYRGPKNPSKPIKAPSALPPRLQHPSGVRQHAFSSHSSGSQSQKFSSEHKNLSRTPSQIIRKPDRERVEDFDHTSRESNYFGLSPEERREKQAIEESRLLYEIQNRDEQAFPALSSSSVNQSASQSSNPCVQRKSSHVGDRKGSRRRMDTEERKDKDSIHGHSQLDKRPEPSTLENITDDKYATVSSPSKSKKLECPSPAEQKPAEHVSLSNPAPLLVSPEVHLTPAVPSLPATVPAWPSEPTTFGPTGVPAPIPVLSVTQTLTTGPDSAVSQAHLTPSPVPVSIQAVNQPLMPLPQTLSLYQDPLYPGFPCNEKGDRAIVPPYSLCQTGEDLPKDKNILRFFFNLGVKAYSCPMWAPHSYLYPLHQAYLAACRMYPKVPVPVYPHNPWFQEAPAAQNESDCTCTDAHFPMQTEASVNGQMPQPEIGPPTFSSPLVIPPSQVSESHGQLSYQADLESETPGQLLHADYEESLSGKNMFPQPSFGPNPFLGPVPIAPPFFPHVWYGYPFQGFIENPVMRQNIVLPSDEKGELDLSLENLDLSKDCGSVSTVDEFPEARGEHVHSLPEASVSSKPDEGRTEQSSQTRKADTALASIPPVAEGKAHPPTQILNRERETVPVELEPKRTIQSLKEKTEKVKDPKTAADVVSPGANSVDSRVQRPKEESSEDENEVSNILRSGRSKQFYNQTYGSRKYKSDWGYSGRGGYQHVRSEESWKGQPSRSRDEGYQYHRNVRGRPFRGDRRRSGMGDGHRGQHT
inactive: [1] 0.033 | [2] -0.034 | [3] -0.05 | [4] 0.111 | [5] 0.011

NEDD4L (UniProt Q96PU5)
UniProt Q96PU5, sequence (Q96PU5 whole entry, looked up): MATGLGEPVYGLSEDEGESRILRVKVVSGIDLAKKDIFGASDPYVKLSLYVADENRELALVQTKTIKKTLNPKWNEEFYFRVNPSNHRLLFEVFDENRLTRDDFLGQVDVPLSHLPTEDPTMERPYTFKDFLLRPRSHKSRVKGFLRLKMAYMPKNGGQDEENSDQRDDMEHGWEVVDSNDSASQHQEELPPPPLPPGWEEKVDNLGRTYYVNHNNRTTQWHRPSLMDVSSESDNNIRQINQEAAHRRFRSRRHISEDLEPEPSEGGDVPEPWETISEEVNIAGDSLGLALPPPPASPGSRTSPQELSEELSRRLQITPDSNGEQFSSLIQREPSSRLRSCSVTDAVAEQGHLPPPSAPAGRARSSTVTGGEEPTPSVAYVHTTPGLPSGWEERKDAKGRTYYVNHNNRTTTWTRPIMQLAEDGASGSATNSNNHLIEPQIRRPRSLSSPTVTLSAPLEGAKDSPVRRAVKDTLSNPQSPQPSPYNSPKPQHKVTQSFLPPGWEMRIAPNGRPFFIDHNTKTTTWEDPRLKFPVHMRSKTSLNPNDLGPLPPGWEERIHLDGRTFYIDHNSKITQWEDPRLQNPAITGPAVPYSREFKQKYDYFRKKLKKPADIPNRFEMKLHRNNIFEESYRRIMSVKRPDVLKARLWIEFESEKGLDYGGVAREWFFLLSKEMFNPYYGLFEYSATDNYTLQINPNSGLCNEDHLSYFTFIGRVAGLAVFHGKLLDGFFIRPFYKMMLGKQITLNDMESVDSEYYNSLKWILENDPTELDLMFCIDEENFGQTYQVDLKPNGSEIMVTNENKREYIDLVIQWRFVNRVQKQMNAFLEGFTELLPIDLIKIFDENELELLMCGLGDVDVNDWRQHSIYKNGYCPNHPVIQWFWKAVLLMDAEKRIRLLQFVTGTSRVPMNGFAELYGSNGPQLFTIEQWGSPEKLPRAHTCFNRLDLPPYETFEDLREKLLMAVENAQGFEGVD
inactive: [1] 0.014 | [2] 0.038 | [3] 0.039 | [4] 0.054 | [5] 0.027

NISCH (UniProt Q9Y2I1)
inactive: [1] 0.044 | [2] -0.02 | [3] 0.036 | [4] 0.044 | [5] -0.044

NDUFA12 (UniProt Q9UI09)
UniProt Q9UI09, sequence (Q9UI09 whole entry, looked up): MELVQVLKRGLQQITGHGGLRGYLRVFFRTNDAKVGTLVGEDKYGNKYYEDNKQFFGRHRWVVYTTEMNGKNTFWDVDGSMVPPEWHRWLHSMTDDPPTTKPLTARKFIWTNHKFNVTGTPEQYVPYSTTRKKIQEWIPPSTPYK
inactive: [1] -0.046 | [2] 0.126 | [3] 0.145 | [4] -0.086 | [5] -0.051

OXA1L (UniProt Q15070)
inactive: [1] 0.014 | [2] -0.01 | [3] 0.018 | [4] 0 | [5] 0.009

MON1B (UniProt Q7L1V2)
UniProt Q7L1V2, sequence (Q7L1V2 whole entry, looked up): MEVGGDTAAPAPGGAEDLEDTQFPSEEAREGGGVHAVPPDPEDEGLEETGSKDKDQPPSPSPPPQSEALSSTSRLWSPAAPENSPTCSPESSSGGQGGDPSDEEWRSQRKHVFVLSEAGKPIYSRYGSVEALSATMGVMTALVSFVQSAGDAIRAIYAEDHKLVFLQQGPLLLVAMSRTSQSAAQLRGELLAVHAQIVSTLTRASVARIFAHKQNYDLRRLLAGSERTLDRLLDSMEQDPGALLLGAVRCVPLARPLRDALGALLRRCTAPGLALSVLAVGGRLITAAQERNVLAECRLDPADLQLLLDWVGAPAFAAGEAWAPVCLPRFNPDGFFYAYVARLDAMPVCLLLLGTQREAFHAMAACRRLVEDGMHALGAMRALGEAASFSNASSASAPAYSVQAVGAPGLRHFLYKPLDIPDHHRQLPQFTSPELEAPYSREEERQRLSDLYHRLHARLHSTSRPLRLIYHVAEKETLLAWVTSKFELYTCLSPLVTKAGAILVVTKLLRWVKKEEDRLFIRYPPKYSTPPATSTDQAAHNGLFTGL
inactive: [1] -0.032 | [2] 0.044 | [3] 0.056 | [4] -0.008 | [5] -0.064

NECTIN2 (UniProt Q92692)
UniProt Q92692, sequence (Q92692 whole entry, looked up): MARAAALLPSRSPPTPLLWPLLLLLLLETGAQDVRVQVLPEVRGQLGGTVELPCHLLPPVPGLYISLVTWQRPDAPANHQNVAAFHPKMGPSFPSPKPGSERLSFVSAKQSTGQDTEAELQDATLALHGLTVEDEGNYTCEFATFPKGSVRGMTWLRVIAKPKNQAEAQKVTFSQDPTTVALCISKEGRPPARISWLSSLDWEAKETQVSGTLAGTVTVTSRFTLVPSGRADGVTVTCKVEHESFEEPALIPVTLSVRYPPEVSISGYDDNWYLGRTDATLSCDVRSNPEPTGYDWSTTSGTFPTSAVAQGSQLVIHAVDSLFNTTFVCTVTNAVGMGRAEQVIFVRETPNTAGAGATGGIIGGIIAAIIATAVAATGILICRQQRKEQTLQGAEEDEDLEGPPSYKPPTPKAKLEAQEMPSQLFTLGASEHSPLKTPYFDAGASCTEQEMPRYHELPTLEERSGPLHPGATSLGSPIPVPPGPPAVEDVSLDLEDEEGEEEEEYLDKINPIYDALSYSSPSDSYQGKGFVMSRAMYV
inactive: [1] 0.017 | [2] 0.031 | [3] -0.019 | [4] -0.009 | [5] -0.012

NEMP1 (UniProt O14524)
inactive: [1] 0.015 | [2] -0.003 | [3] 0.036 | [4] 0.048 | [5] -0.018

NDUFB1 (UniProt O75438)
UniProt O75438, sequence (O75438 whole entry, looked up): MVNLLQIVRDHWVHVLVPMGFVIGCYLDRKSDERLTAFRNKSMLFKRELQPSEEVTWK
inactive: [1] -0.004 | [2] -0.059 | [3] -0.056 | [4] -0.138 | [5] 0.055

NOP58 (UniProt Q9Y2X3)
inactive: [1] 0.039 | [2] -0.151 | [3] -0.063 | [4] 0.068 | [5] 0.031

NEDD4 isoform 4 (UniProt P46934)
inactive: [1] -0.006 | [2] 0.103 | [3] 0.081 | [4] 0.002 | [5] -0.007

MT-ND4 (UniProt P03905)
inactive: [1] -0.124 | [2] -0.017 | [3] -0.045 | [4] -0.057 | [5] 0.036

NELFA (UniProt Q9H3P2)
UniProt Q9H3P2, sequence (Q9H3P2 whole entry, looked up): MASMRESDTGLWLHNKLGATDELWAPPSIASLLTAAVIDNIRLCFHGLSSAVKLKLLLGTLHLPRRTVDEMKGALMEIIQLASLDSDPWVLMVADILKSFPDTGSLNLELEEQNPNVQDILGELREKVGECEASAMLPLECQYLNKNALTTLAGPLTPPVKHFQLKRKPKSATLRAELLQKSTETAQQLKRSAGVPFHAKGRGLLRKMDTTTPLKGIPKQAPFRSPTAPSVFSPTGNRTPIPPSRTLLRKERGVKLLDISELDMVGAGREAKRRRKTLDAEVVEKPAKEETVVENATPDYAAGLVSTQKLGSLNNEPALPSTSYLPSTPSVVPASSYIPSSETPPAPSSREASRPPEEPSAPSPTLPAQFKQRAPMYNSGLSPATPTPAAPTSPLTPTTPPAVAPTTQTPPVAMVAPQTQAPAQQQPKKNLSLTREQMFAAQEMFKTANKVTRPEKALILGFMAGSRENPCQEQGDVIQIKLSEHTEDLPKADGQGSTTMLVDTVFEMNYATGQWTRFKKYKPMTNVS
inactive: [1] -0.016 | [2] 0.213 | [3] 0.056 | [4] -0.07 | [5] 0.035

MTMR14 (UniProt Q8NCE2)
inactive: [1] 0.03 | [2] 0.047 | [3] 0.156 | [4] -0.011 | [5] 0.069

NKAP (UniProt Q8N5F7)
inactive: [1] -0.013 | [2] 0.148 | [3] 0.049 | [4] 0.078 | [5] 0.171

NUP210 (UniProt Q8TEM1)
inactive: [1] -0.083 | [2] 0.059 | [3] 0.037 | [4] -0.013 | [5] -0.028

OSTM1 (UniProt Q86WC4)
UniProt Q86WC4, sequence (Q86WC4 whole entry, looked up): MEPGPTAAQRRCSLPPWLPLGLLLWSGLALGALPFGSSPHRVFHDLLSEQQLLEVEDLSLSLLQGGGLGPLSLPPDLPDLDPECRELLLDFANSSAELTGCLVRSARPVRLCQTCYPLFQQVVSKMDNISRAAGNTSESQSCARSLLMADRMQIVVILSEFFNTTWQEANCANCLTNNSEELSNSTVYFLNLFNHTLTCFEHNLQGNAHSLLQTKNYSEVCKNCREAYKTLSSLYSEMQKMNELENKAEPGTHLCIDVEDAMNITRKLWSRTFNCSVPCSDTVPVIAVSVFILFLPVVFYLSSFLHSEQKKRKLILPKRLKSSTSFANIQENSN
inactive: [1] 0.023 | [2] 0.036 | [3] 0.058 | [4] -0.091 | [5] -0.013

NAA11 (UniProt Q9BSU3)
inactive: [1] 0.009 | [2] 0.042 | [3] 0.049 | [4] -0.12 | [5] -0.049

ORC3 isoform 2 (UniProt Q9UBD5)
inactive: [1] -0.098 | [2] 0.032 | [3] 0.107 | [4] 0.013 | [5] -0.079

NCL (UniProt P19338)
inactive: [1] 0.158 | [2] -0.365 | [3] -0.299 | [4] 0.227 | [5] 0

MRM2 (UniProt Q9UI43)
inactive: [2] 0.021 | [3] 0.071 | [4] 0 | [5] -0.052

MYO19 (UniProt Q96H55)
inactive: [1] -0.07 | [2] 0.016 | [3] 0.146 | [5] 0.088

MSANTD2 (UniProt Q6P1R3)
inactive: [3] 0.06 | [4] 0.028

MSL1 (UniProt Q68DK7)
inactive: [1] 0.083 | [3] 0.17

MON1A (UniProt Q86VX9)
inactive: [1] 0.1 | [4] -0.071

OSBPL3 (UniProt Q9H4L5)
inactive: [2] -0.077 | [3] -0.035 | [4] 0.292 | [5] 0.14

MYL12B (UniProt O14950)
inactive: [1] 0.028 | [2] 0.054 | [3] 0.009 | [4] -0.025 | [5] -0.077

MSH3 (UniProt P20585)
inactive: [1] 0.008 | [2] 0.085 | [3] 0.052 | [4] -0.028 | [5] -0.087

MLX (UniProt Q9UH92)
inactive: [1] -0.055 | [2] 0.032 | [4] 0.093 | [5] -0.011
